Inconclusive results are not listed. The source made the active and inactive calls. Unless noted, calls follow the shape of the dose curve; as a rule, active = well fitted curve in either direction with a large enough effect (not every such curve was filed as active); inconclusive = small, poorly fitted or top-dose-only effect, or another doubt; inactive = flat fitted curve, though single readings scatter.
What was measured:
[1] = AP1 Signaling Pathway (AID 357); conditions: ME-180 AP-1-bla reporter, EGF-induced, beta-lactamase ratio, 5 h; at 17.2 µM (top of the series) unless noted;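 also: ME-180 reporter cells stimulated with EGF at its EC50 level; % is scaled to controls: 0 for no effect and ±100 for the full control effect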
Outline: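 Cells are seeded overnight, exposed to compound titrations and an EC50 level of EGF for 5 hours at 37 °C, then loaded with CCF4 dye for 2.5 hours. Beta-lactamase activity under the AP-1 element is read as a blue/green ratio.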

[2] = Stat Signaling Pathway (AID 446); conditions: ME-180 (cervical carcinoma) SIE beta-lactamase reporter, IL-6 stimulated, 5 h; at 17.2 µM (top of the series) unless noted;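 also: ME-180 cervical cancer cells given 40 pM IL-6 alongside compound; SIE-controlled beta-lactamase reporter measured as 460/530 nm FRET emission ratio; % is scaled to controls: 0 for no effect and ±100 for the full control effect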
Outline: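 Overnight-plated ME-180 cells bearing a STAT Inducible Element beta-lactamase reporter; 5 h co-exposure to compound and 40 pM IL-6; values normalized to 300 pM IL-6 and 125 nM JAK inhibitor controls.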

[3] = molecular target: Glucocorticoid receptor (Homo sapiens) (UniProt P04150); assay: GR-GFP Redistribution (AID 450;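 active = compounds whose dose series gives a full or clear partial fitted curve of increased nuclear translocation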; also: potency is read from the fitted curve at half-maximal effect)
Chain of Glucocorticoid receptor (Homo sapiens) (P04150 whole entry, looked up, the tested form may be a part): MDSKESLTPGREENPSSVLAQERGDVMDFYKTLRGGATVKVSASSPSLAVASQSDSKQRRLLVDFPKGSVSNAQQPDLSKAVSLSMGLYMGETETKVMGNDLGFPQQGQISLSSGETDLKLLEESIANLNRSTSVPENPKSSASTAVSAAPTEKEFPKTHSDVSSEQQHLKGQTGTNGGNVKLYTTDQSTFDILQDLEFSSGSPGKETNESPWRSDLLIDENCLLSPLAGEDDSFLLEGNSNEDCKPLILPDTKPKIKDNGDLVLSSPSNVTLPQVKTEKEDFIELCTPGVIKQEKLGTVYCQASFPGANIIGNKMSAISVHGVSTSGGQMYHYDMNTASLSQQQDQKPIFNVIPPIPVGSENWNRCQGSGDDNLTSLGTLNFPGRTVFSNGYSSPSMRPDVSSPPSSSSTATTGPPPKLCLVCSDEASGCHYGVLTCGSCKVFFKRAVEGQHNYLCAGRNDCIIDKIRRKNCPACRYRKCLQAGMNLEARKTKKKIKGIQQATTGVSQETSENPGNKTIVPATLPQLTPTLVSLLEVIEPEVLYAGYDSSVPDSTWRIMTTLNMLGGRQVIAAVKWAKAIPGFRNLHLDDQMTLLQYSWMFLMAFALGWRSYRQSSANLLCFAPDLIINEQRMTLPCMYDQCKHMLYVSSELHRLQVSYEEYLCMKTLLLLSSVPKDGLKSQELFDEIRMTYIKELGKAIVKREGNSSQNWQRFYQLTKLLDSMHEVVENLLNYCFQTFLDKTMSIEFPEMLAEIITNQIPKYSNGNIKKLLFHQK

[4] = qHTS for Inhibitors of the vitamin D receptor (VDR): Hit Validation using a Texas Red Assay (AID 602201; active = well fitted curve in the direction sought with a large enough effect; an effect the other way counts as inactive or inconclusive; also: potency is read from the fitted curve at half-maximal effect); conditions: VDR coregulator binding, Texas Red fluorescence polarization; agonist-bound VDR ligand-binding domain
Outline: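 Fluorescence polarization (Ex 595/Em 615 nm) of Texas Red (7 nM) with 1.5 uM VDR-LBD and LG19078 (final concentrations). Compounds were incubated for 2 hours at room temperature.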

[5] = molecular target: Glucocorticoid receptor (Homo sapiens) (UniProt P04150); assay: GR-EFC Redistribution (AID 451; calls by dose curve; also: potency is read from the fitted curve at half-maximal effect); conditions: CHO-K1 GR-EFC translocation, beta-gal luminescence, 2 h
Outline: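 CHO-K1 cells stably expressing nuclear-localized β-gal enzyme acceptor and GR fused C-terminally to the enzyme donor fragment; ligand-driven nuclear translocation restores β-gal by complementation. Compounds titrated up to 46 uM final, 2 h at 37 °C; luminescence read.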

[6] = molecular target: 3',5'-cyclic-AMP phosphodiesterase 4B (Homo sapiens) (UniProt Q07343); assay: qHTS Assay for Inhibitors of PDE-IV (AID 607; active = well fitted activation curve with a large enough effect in the main read-out, with a control signal flat, not every such curve was filed as active; also: % of control where 0% means no effect)
Chain of 3',5'-cyclic-AMP phosphodiesterase 4B (Homo sapiens) (Q07343 whole entry, looked up): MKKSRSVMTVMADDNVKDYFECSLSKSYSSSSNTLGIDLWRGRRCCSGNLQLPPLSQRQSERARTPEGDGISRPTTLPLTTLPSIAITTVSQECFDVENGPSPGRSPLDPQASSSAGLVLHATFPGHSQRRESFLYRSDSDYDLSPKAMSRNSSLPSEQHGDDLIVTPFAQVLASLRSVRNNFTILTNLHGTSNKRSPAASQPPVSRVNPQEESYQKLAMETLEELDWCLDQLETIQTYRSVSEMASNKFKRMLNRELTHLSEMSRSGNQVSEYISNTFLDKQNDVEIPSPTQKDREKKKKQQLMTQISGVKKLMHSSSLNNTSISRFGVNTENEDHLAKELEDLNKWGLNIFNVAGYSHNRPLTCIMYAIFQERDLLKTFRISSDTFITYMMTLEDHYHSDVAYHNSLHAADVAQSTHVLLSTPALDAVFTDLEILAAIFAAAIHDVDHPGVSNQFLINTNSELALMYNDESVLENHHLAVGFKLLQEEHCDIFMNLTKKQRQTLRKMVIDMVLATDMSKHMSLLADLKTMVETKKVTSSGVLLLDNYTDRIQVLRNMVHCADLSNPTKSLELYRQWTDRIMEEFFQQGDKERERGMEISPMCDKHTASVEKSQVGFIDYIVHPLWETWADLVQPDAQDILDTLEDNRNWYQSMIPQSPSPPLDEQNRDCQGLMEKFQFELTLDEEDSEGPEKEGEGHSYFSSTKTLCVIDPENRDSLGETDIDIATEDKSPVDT
Outline: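 Live HEK293 cells with a modified cyclic nucleotide-gated (CNG) channel report intracellular cAMP via membrane-potential dye fluorescence (ex 535/em 590 nm). Endogenous PDE-IV was targeted. Compounds were tested at up to 22.9 uM final; RO 20-1724 100 uM served as control.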

[7] = molecular target: Guanine nucleotide-binding protein G(i) subunit alpha-1 (Homo sapiens) (UniProt P63096); assay: qHTS Assay for Inhibitors of RGS12 GoLoco Motif Activity (Green Fluorophore) (AID 879; active = well fitted curve in the direction sought with a large enough effect; an effect the other way counts as inactive or inconclusive;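 also: 0% = labeled peptide with Gαi1 and full inhibition = labeled peptide alone without protein; negative values mean loss of peptide binding seen as reduced polarization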)
Chain of Guanine nucleotide-binding protein G(i) subunit alpha-1 (Homo sapiens) (P63096 whole entry, looked up): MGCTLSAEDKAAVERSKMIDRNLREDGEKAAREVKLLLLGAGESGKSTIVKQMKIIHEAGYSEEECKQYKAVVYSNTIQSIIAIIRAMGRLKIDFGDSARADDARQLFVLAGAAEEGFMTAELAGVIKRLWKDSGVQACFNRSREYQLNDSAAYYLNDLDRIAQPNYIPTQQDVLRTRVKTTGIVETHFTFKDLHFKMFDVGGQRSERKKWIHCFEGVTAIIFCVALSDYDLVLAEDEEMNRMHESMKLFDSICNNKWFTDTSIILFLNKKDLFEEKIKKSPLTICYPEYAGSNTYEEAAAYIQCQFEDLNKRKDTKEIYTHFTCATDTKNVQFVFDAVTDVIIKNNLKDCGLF
Outline: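 A drop in FITC polarization marked displacement of the FITC-tagged RGS12 GoLoco peptide (10 nM) from Gαi1 (50 nM). Compounds were incubated 10 min at room temperature in Tris pH 7.5 buffer containing 150 mM NaCl, 0.1 mM GDP and 0.05% NP40; unlabeled peptide titration served as control.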

[8] = qHTS Assay for Identification of Small Molecule Agonists for Thrombopoietin (TPO) Signaling Pathway (AID 917; active = well fitted curve in the direction sought with a large enough effect; an effect the other way counts as inactive or inconclusive; also: % is scaled to controls: 0 for no effect and ±100 for the full control effect)
Outline: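 Ba/F3 (mouse) + hTPO receptor + GpIIb-promoter luciferase; IL-3 withdrawn overnight; compound + 26 pM TPO (EC50), 24 hrs, 37 C, 5% CO2; Steadylite luminescence, 10 min RT.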

[9] = molecular target: Muscarinic acetylcholine receptor M1 (Rattus norvegicus) (UniProt P08482); assay: qHTS Assay for Antagonists of Acetylcholine Muscarinic M1 Receptor: Measurement of IP-One Response (AID 944; active = well fitted curve in the direction sought with a large enough effect; an effect the other way counts as inactive or inconclusive; also: nearly all actives have a fitted effect of over 75% in size)
Chain of Muscarinic acetylcholine receptor M1 (Rattus norvegicus) (P08482 whole entry, looked up): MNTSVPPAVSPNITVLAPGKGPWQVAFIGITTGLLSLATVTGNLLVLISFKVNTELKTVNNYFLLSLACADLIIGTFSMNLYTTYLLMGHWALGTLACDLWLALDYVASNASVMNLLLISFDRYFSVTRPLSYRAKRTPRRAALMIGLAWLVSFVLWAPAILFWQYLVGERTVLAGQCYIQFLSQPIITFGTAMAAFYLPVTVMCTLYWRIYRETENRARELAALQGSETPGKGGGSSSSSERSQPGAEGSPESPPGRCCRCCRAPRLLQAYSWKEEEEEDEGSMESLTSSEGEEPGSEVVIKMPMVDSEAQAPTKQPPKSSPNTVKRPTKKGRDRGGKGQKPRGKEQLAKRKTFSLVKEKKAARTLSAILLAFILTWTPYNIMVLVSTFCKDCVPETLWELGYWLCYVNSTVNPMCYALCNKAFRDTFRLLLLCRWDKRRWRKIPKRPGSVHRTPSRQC
Outline: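 Read-out: HTRF competition between d2-IP1 and Eu-cryptate anti-IP1 antibody, emission 620 and 665 nm. Stimulus was carbachol, EC80 (200 nM), for 30 min in M1-CHO cells (rat receptor), after 10 min compound pre-treatment.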

[10] = molecular target: Pyruvate kinase (Leishmania mexicana) (UniProt Q27686); assay: qHTS Validation Assay for Inhibitors of Leishmania Mexicana Pyruvate Kinase (AID 945; active = well fitted curve in the direction sought with a large enough effect; an effect the other way counts as inactive or inconclusive;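 also: 0% = DMSO only neutral control wells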)
Chain of Pyruvate kinase (Leishmania mexicana) (Q27686 2-499 E452W): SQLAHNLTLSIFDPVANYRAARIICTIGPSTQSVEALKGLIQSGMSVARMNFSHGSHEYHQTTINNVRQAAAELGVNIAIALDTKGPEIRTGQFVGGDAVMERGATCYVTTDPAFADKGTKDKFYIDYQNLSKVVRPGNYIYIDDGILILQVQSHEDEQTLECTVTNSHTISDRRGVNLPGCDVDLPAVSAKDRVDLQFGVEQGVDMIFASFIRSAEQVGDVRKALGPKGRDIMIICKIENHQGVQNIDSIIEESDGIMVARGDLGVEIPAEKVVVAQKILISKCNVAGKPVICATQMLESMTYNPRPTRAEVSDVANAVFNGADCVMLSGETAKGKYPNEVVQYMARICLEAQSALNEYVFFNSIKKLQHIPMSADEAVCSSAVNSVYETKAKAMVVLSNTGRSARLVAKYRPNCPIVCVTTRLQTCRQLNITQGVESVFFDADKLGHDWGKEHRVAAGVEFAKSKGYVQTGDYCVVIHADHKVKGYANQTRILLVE
Outline: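 Compounds are tested as eight-point concentration series. Reactions contain 0.2 nM LmPYK E451W, 0.5 mM PEP, 0.1 mM ADP, 7 mM MgCl2 and 50 mM KCl at pH 7.2, run 1 h at room temperature, then read by PKLight luminescence.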

[11] = molecular target: Pyruvate kinase PKM (Homo sapiens) (UniProt P14618); assay: qHTS Assay for Activators of Human Muscle Pyruvate Kinase (AID 954; active = well fitted curve in the direction sought with a large enough effect, not every such curve was filed as active;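 also: 0% = uninhibited enzyme and -100% = no enzyme or full thiadiazolimine inhibition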)
Chain of Pyruvate kinase PKM (Homo sapiens) (P14618 whole entry, looked up): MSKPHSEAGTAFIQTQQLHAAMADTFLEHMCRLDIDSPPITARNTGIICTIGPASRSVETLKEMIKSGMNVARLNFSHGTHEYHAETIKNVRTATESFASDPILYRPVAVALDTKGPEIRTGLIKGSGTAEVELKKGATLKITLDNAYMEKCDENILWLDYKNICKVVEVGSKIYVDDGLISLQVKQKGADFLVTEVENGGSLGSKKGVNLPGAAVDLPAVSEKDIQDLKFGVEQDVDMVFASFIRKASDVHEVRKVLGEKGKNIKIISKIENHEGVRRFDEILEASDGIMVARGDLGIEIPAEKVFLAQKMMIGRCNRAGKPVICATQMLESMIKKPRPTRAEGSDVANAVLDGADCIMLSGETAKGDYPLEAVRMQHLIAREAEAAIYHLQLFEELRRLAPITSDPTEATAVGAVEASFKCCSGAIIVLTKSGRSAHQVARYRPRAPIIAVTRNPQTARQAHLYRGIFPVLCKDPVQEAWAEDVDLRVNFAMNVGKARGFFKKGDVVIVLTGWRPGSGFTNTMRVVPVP
Outline: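 Screening used highly purified human pyruvate kinase M2 under submaximal activity, with PEP at its Km and ADP below Km. After an hour at room temperature, ATP was read by luciferase luminescence.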

[12] = molecular target: Alpha-galactosidase A (Homo sapiens) (UniProt P06280); assay: Counterscreen for Glucocerebrosidase Inhibitors: qHTS Assay for Human alpha-Galactosidase at pH 4.5 (AID 992; active = well fitted curve in the direction sought with a large enough effect; an effect the other way counts as inactive or inconclusive; also: 0% is about no effect)
Chain of Alpha-galactosidase A (Homo sapiens) (P06280 whole entry, looked up): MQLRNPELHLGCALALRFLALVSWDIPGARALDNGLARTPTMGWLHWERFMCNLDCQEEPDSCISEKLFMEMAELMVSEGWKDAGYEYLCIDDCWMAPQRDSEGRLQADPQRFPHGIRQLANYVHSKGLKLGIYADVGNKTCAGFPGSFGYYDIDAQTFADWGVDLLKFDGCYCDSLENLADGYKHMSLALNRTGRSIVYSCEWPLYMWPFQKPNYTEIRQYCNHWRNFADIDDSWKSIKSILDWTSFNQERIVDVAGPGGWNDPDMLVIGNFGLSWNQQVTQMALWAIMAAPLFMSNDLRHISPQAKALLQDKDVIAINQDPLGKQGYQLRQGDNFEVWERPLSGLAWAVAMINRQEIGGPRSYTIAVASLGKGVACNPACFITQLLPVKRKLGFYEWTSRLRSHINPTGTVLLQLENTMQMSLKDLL
Outline: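 Each compound is preincubated briefly with 2 nM enzyme before substrate addition (80 uM); plates then sit 20 min at ambient temperature, are quenched with 1M NaOH/1M glycine, and read fluorometrically.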

[13] = molecular target: alpha-glucosidase (Oryza sativa, rice) (UniProt Q653V4); assay: Counterscreen for Glucocerebrosidase Inhibitors: qHTS Assay for Rice alpha-Glucosidase at pH 5.0 (AID 997; active = well fitted curve in the direction sought with a large enough effect; an effect the other way counts as inactive or inconclusive;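 also: 0% = full activity with enzyme and -100% = basal without enzyme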)
Outline: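 Endpoint fluorogenic assay at pH 5.0: compounds (0.7 nM to 77 uM) titrated against 4 nM rice enzyme and 400 uM 4-MU-alpha-glucoside for 20 min at room temperature; NaOH/glycine stop, read ex 365/em 440 nm, Hill-fitted AC50.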

[14] = molecular target: Mitogen-activated protein kinase 10 (Mus musculus) (UniProt Q61831); assay: JNK3 AlphaScreen Assay (AID 530);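 also: kinase came from lysate of stimulated human HepG2 cells; signal reports phosphorylation of biotinylated GST-cJun 1-79 at Ser73 with 10 µM ATP; % is scaled to controls: 0 for no effect and ±100 for the full control effect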
Outline: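 Biotinylated GST-cJun(1-79) served as substrate for JNK3 in HepG2 lysates stimulated with IL-1beta and TNF-alpha. ATP was 10 uM final, pH 7.6. Ser73 phosphorylation was quantified by AlphaScreen (680 nm excitation).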

CC(C)Oc1ccc(C(=O)CCN2CCCCC2)cc1
inactive: activity change, negative = inhibition [1] -9.61% | activity, negative = inhibition [2] -10.9% | Potency [3] > 20.6 µM
active: Potency [4] 3.98 µM

O=C(Nc1nc(NC(=O)c2ccco2)n(-c2ccccc2)n1)c1ccccc1
inactive: activity change, negative = inhibition [1] -13.5% | activity, negative = inhibition [2] -22.6% | Potency [3] > 20.6 µM

CC(=O)O[C@@H]1C[C@]2(C)[C@H](C[C@@H](O)[C@H]3[C@@]4(C)CC[C@@H](O)[C@@H](C)[C@@H]4CC[C@@]32C)/C1=C(\CCC=C(C)C)C(=O)O
inactive: activity change, negative = inhibition [1] -14.6% [at 38 µM] | activity, negative = inhibition [2] 11.2% [at 38 µM] | Potency [3] > 46 µM | Potency [5] > 46 µM | Potency [6] | outcome [7] | Potency [8] | Potency [9] | Potency [10] | outcome [11] | outcome [12] | outcome [13]

CCOC(=O)C1=C(C)NC(C)=C(C(=O)OC)[C@@H]1c1cccc(Cl)c1Cl
inactive: activity change, negative = inhibition [1] -13.1% | activity, negative = inhibition [2] -13.3% | Potency [3] > 20.6 µM | Potency [5] > 20.6 µM | Potency [14]

— PubChem BioAssay (NCATS)
